# Active and inactive are the calls of the source. Unless noted, no rule for the calls is given here.
# Key:
# [1] = HepG2 liver cancer cell viability effects, profiling panel, resazurin fluorescence, 24 h, PK04 Diversity Set (AID 1172); conditions: higher = more signal; also: test concentration not given here
# [2] = basal S. cerevisiae growth modulation, no modifier, primary screen, OD600, strain BY4716, 24 h, basal condition (AID 1173); conditions: OD600, 24 h, higher = more signal, called active from +8 up or from −8 down
# [3] = MM1S myeloma cell viability, profiling panel, resazurin fluorescence, basal, 24 h, PK04 Diversity Set (AID 1174); conditions: higher = more signal, called active from +8 up or from −8 down;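 also: MM1S multiple myeloma cell line; test concentration not given here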
# [4] = molecular target: Dihydroorotate dehydrogenase (quinone), mitochondrial (Plasmodium falciparum (isolate 3D7)) (UniProt Q08210); assay: PfDHODH enzyme inhibitors, primary screen, biochemical, C-terminal His tag, absorbance 600 nm (AID 1175); conditions: DCIP absorbance 600 nm, higher = more signal, called active from +8 up or from −8 down;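 also: recombinant parasite enzyme with a five histidine tag at its C terminus; test concentration not given here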
# Dihydroorotate dehydrogenase (quinone), mitochondrial (Plasmodium falciparum (isolate 3D7)), sequence (Q08210 whole entry, looked up): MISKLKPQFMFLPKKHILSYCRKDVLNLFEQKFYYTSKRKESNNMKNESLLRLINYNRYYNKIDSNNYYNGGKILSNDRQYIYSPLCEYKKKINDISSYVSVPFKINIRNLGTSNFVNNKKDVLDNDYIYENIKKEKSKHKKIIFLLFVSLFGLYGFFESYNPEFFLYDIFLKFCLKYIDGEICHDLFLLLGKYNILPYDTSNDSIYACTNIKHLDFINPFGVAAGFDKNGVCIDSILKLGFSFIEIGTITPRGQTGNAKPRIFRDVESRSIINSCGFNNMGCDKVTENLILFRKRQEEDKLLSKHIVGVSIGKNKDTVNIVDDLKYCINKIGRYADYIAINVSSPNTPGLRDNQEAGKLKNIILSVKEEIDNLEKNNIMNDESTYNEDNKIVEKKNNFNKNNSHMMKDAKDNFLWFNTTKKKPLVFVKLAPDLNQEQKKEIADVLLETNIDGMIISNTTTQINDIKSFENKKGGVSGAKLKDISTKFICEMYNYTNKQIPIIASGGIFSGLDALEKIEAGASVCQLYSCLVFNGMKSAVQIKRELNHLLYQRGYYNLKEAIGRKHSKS
# [5] = P. aeruginosa biofilm formation inhibitors, primary screen, strain PAO1, LB-PBS medium, absorbance 600 nm (AID 1176); also: test concentration not given here; conditions: P. aeruginosa PAO1 growth/biofilm, A600, 12 h; higher = more signal
# [6] = S. cerevisiae RM11-1a growth modifiers, primary screen, strain RM11-1a, OD600, basal, 24 h (AID 1177); conditions: OD600, 24 h, higher = more signal, called active from +8 up or from −8 down;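 also: cultures grown under basal conditions with no added stressor; test concentration not given here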
# [7] = E. coli acrAB mutant growth effects, primary screen, E. coli filamentation inducers, strain DRC39, OD650, 24 h (AID 1178); conditions: higher = more signal, called active from +8 up or from −8 down;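 also: growth measured as culture turbidity by optical density at 650 nm; test concentration not given here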
# [8] = E. coli acrAB mutant growth effects, primary screen, E. coli filamentation inducers, strain DRC39, OD650, 48 h (AID 1179);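 also: screen aims at cell division blockers that make cells filament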; conditions: E. coli DRC39 delta-acrAB growth, higher = more signal, called active from +8 up or from −8 down
# [9] = RPMI8226 myeloma cell viability, profiling panel, resazurin fluorescence, basal, 24 h, PK04 Diversity Set (AID 1180); conditions: higher = more signal;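 also: RPMI8826 multiple myeloma cell line at 5000 cells per well; test concentration not given here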
# [10] = molecular target: E3 ubiquitin-protein ligase XIAP (Homo sapiens) (UniProt P98170); assay: XIAP binders, primary screen, biophysical, small-molecule microarray, fluorescence 635 nm (AID 1181); conditions: small-molecule microarray binding, higher = more signal;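 also: score merges 667 nm emission and signal to noise over triplicate slides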
# E3 ubiquitin-protein ligase XIAP (Homo sapiens), sequence (P98170 whole entry, looked up): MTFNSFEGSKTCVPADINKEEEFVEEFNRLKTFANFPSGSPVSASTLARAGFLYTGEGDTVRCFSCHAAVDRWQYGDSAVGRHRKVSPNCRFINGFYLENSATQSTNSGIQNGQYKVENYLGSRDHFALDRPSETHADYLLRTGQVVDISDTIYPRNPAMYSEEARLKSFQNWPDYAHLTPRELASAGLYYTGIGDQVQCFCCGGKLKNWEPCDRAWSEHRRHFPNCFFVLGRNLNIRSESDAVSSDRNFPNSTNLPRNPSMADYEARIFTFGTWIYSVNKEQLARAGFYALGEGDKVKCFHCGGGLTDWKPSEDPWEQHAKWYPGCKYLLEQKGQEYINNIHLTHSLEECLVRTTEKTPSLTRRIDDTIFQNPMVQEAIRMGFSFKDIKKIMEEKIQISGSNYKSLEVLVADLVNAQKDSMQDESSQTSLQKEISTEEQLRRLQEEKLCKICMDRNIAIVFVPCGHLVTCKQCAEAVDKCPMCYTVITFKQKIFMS
SMILES,z-score [1],z-score [2],z-score [3],composite z-score [4],z-score [5],z-score [6],z-score [7],z-score [8],z-score [9],composite z-score [10]
COCCOC(=O)N1C(=O)[C@@]2(c3cc(C#CCCO)ccc31)[C@H](c1ccc(OCCO)cc1)N1[C@H](c3ccccc3)[C@H](c3ccccc3)OC(=O)[C@H]1[C@@H]2C(=O)Nc1nc2ccccc2s1,0.32,1.9 (inactive),-0.344 (inactive),-0.719 (inactive),1.56 (inactive),2.38 (inactive),-0.0627 (inactive),0.0759 (inactive),-0.687,-0.124
CC(C)=C1C(=O)C(c2ccccc2)=C2CN3C(=O)N(CCc4ccccc4)C(=O)[C@]3(Cc3ccc(C(F)(F)F)cc3)[C@H]21,-1.09,0.908 (inactive),-1.32 (inactive),-0.29 (inactive),0.799 (inactive),0.12 (inactive),-0.943 (inactive),-0.633 (inactive),-1.19,-0.213
COc1ccc([Si](C)(C)[C@@H]2[C@@H](CCO)O[C@]3(C(=O)N(Cc4ccccc4)c4ccc(N5C(=O)c6cccc7cccc5c67)cc43)[C@H]2C)cc1,-0.0019,0.282 (inactive),0.274 (inactive),-0.488 (inactive),2.24 (inactive),4.59 (inactive),2.16 (inactive),1.45 (inactive),-0.298,-0.152
C=CCC(OC(C)=O)[C@@H]1[C@@H](N(Cc2cccc3ccccc23)C(=O)Cc2ccc(F)cc2)c2cc(OCCCO)ccc2N1C(=O)c1ccc2ccccc2c1 (stereo not given in full),0.921,0.274 (inactive),0.697 (inactive),0.339 (inactive),-0.0057 (inactive),0.036 (inactive),0.655 (inactive),0.83 (inactive),0.276,0.34
COCCOC(=O)N1C(=O)[C@@]2(c3cc(C#CC4=CCCCC4)ccc31)[C@H](c1ccccc1OCCO)N1[C@H](c3ccccc3)[C@H](c3ccccc3)OC(=O)[C@H]1[C@@H]2C(=O)N1CCN(c2ncccn2)CC1,0.574,0.456 (inactive),0.411 (inactive),-0.184 (inactive),1.56 (inactive),0.756 (inactive),0.259 (inactive),-1.22 (inactive),0.0816,-0.124
COCCCNC(=O)[C@@]1(CCC(=O)OC(C)(C)C)N=C(c2ccc(OCCCO)cc2)O[C@H]1c1ccccc1N=[N+]=[N-],1.6,-0.497 (inactive),-0.0477 (inactive),-0.291 (inactive),-0.165 (inactive),0.252 (inactive),1.42 (inactive),0.268 (inactive),0.72,-0.0773
C=C(C(=O)CC[C@H](OC(=O)c1ccccc1-c1ccccc1C(=O)O)c1cccc(OCCO)c1)C(C)C,-0.862,-0.907 (inactive),-0.69 (inactive),-0.23 (inactive),0.804 (inactive),-0.427 (inactive),-1.08 (inactive),-1.03 (inactive),-0.69,0.0617
C=C(COC)/C(=C/C[C@H](OC(=O)c1ccncc1)c1ccc(CO)o1)c1cnc2ccccc2c1,-0.338,0.107 (inactive),-0.117 (inactive),-7.5 (inactive),0.449 (inactive),0.158 (inactive),-0.305 (inactive),-0.343 (inactive),0.0987,-0.121
Cc1cc(C)c(C(O)C2C=CC3C(=O)N(c4ccccc4)C(=O)C3N2Nc2ccccc2F)c(C)c1 (stereo not given),0.485,2.01 (inactive),-0.371 (inactive),1.03 (inactive),0.971 (inactive),1.56 (inactive),-0.47 (inactive),-0.439 (inactive),-0.527,0.127
C=CCNC(=O)[C@@H]1[C@H]2C(=O)O[C@H](c3ccccc3)[C@H](c3ccccc3)N2[C@H](c2ccccc2OCCO)[C@@]12C(=O)N(C(=O)OCCOC)c1ccc(C#CC3(O)CCCCCC3)cc12,-0.405,0.605 (inactive),-2.57 (inactive),-1.91 (inactive),2.12 (inactive),0.766 (inactive),0.0265 (inactive),-0.609 (inactive),-3.27,0.133
COC(=O)[C@@]1(Cc2ccccc2)[C@H]2c3cc(C(=O)N(C)C)n(Cc4ccc(C)o4)c3C[C@H]2CN1C(=O)c1ccccc1,-0.98,1.51 (inactive),-3.41 (inactive),-2.93 (inactive),3.55 (inactive),1.25 (inactive),-0.513 (inactive),-1.08 (inactive),-3.13,0.696
